Results taken from PubChem BioAssay (EPA / NIEHS).
The source made the active and inactive calls. How the source made its calls: active means hit-call score of the fitted dose curve at least 0.9, where 1 is the maximum; inactive means score below 0.9.

Experiments:
[1] = biological target: Transcription factor E2F1 (Homo sapiens) (UniProt Q01094); assay: ATG_E2F_CIS: Attagene CIS-FACTORIAL HepG2 Assay for human E2F Transcription Factor 1 (AID 2282935); details: HepG2 Attagene cis-reporter, E2F reporter RNA transcripts; actives raise or lower the signal
Method in brief: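 First, HepG2 cells were transfected with reporter transcription units. Next, they were dosed for 24 h. Then RNA was isolated, converted to cDNA, PCR-amplified, FAM-labeled, HpaI-digested and analyzed by capillary electrophoresis.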

[2] = ATG_E_Box_CIS: Attagene CIS-FACTORIAL HepG2 Assay for human Enhancer Box (E-box) (AID 2282936); details: HepG2 E-box cis-reporter transcription, actives raise or lower the signal
Method in brief: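 Endogenous transcription factor activity was sensed in human HepG2 liver cells through transfected cis-promoter reporter units. After 24 h of dosing, total RNA was reverse-transcribed and reporter cDNA resolved by capillary electrophoresis.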

[3] = ATG_M_61_CIS: Attagene CIS-FACTORIAL HepG2 Assay for M61 Transcription Factor (Internal Marker) (AID 2282937); details: HepG2 Attagene CIS-FACTORIAL M61 internal marker reporter; actives raise or lower the signal
Method in brief: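 Endogenous transcription factor activity in HepG2 is read through transiently transfected cis-element reporter units. After 24 h dosing, RNA undergoes reverse transcription, PCR and primer extension with 6-FAM before capillary electrophoresis; DMSO-referenced bidirectional fit.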

[4] = ATG_EGR_CIS: Attagene CIS-FACTORIAL HepG2 Assay for human Early Growth Response 1 (EGR1) (AID 2282938); details: HepG2 Attagene CIS-FACTORIAL EGR reporter mRNA; actives raise or lower the signal
Method in brief: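 Activity is taken as induction or loss of reporter mRNA versus DMSO, fitted bidirectionally. Transcripts from cis-regulated reporter units in transiently transfected HepG2 were measured after 24 h by RT-PCR with capillary electrophoresis.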

[5] = ATG_M_19_CIS: Attagene CIS-FACTORIAL HepG2 Assay for M19 Transcription Factor (Internal Marker) (AID 2282939); details: HepG2 Attagene CIS-FACTORIAL M19 internal marker reporter; actives raise or lower the signal
Method in brief: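 Background-control endpoint from a multiplexed HepG2 reporter panel. Cells carrying cis-regulated reporter constructs are treated 24 h, then reporter transcripts are amplified, fluorescently labelled and sized by capillary electrophoresis. DMSO defines baseline.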

[6] = ATG_ERE_CIS: Attagene CIS-FACTORIAL HepG2 Assay for Estrogen Response Element (ERE) (AID 2282940); details: HepG2 ERE cis-reporter, Attagene RNA transcript; actives raise or lower the signal
Method in brief: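 Cells used were human hepatoma HepG2, transfected with multiple reporter transcription units under cis-regulatory promoters. Reporter mRNA, read 24 h post-dosing via fluorescent RT-PCR products on capillary electrophoresis, was fitted bidirectionally relative to DMSO.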

[7] = ATG_FoxO_CIS: Attagene CIS-FACTORIAL HepG2 Assay for human Forkhead box O (FoxO) (AID 2282943); details: HepG2 Attagene cis-reporter, FoxO element, mRNA; actives raise or lower the signal
Method in brief: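 24 h chemical exposure, HepG2 with transient cis-MRTU transfection. RNA extraction, oligo(dT) RT, reporter-specific PCR, primer-extension labelling, HpaI digestion, CE fragment analysis; bidirectional fit, DMSO baseline.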

[8] = ATG_GATA_CIS: Attagene CIS-FACTORIAL HepG2 Assay for human GATA Binding Protein (AID 2282944); details: HepG2 GATA cis-element reporter, Attagene multiplex mRNA; actives raise or lower the signal
Method in brief: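 Endogenous transcription factor activity was captured through cis-promoter-driven reporters in transfected HepG2 cells. After 24 h exposure, reporter transcripts were quantified by RT-PCR with fluorescent capillary electrophoresis, and responses fitted both directions against DMSO.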

[9] = ATG_GLI_CIS: Attagene CIS-FACTORIAL HepG2 Assay for human Zinc Finger Protein GLI1 (AID 2282945); details: HepG2, Attagene cis-factorial reporter mRNA, GLI element; actives raise or lower the signal
Method in brief: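 HepG2 cells transiently transfected with cis-promoter multiplexed reporter units report endogenous transcription factor activity. After 24 h chemical exposure, reporter mRNA was quantified by RT-PCR, 6-FAM labelling, HpaI digestion and capillary electrophoresis, with bidirectional fitting against DMSO.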

[10] = biological target: Bile acid receptor (Homo sapiens) (UniProt Q96RI1); assay: ATG_IR1_CIS: Attagene CIS-FACTORIAL HepG2 Assay for human Nuclear Receptor Subfamily 1 Group H Member 4 (NR1H4), IR1 submotif (AID 2282946); details: IR1 reporter transcription, actives raise or lower the signal
Method in brief: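 Readout: reporter transcript levels by RT-PCR with fluorescent capillary electrophoresis, from HepG2 cells transiently transfected with multiplexed cis-regulated reporters and dosed 24 h. Gain- or loss-of-signal fitted versus DMSO negative control.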

[11] = ATG_GRE_CIS: Attagene CIS-FACTORIAL HepG2 Assay for human Glucocorticoid Response Elements (GRE) (AID 2282947); details: HepG2 GRE cis-reporter, Attagene multiplex mRNA; actives raise or lower the signal
Method in brief: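 Cells (HepG2) bearing transfected cis-promoter reporter transcription units were treated with chemical for 24 hours. Reporter mRNA was measured via RT-PCR with capillary electrophoresis, and activity was fitted in both directions relative to DMSO.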

[12] = ATG_ISRE_CIS: Attagene CIS-FACTORIAL HepG2 Assay for human Interferon Regulatory Factor 1 (IRF1) binding to an Interferon-Stimulated Response Element (ISRE) (AID 2282948); details: HepG2 ISRE cis-reporter (Attagene), mRNA transcription readout; actives raise or lower the signal
Method in brief: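 Multiplexed mRNA reporter readout in human liver HepG2 cells: cis-element-driven reporters transfected, compound added for 24 h, transcripts amplified, fluorescently labelled and sized by capillary electrophoresis; curve fitting bidirectional against DMSO.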

[13] = ATG_M_32_CIS: Attagene CIS-FACTORIAL HepG2 Assay for M32 Transcription Factor (Internal Marker) (AID 2282949); details: HepG2 Attagene cis-factorial M32 reporter, mRNA; actives raise or lower the signal;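 further: background control marker of the multiplexed CIS panel rather than a real target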
Method in brief: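 HepG2 transfectants (cis-regulated reporter transcription units) dosed 24 h. Reporter mRNA by RT-PCR plus CE, analysed as gain or loss relative to DMSO.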

[14] = biological target: Hypoxia-inducible factor 1-alpha (Homo sapiens) (UniProt Q16665); assay: ATG_HIF1a_CIS: Attagene CIS-FACTORIAL HepG2 Assay for human Hypoxia Inducible Factor 1 (HIF1A) (AID 2282951); details: HepG2 Attagene cis-factorial HIF1a reporter transcription; actives raise or lower the signal
Method in brief: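 Fluorescence intensity of capillary-separated, 6-FAM-labelled reporter amplicons gives mRNA induction in HepG2 cells carrying transfected cis-promoter reporter units; cells exposed 24 h, responses fitted up or down from DMSO.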

[15] = biological target: Hepatocyte nuclear factor 6 (Homo sapiens) (UniProt Q9UBC0); assay: ATG_HNF6_CIS: Attagene CIS-FACTORIAL HepG2 Assay for human Hepatocyte Nuclear Factor 6 (HNF6) (AID 2282952); details: HepG2 Attagene cis-factorial HNF6 reporter transcription; actives raise or lower the signal
Method in brief: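 Using cis-element reporters in HepG2 liver cells, the assay tracks endogenous factor-driven transcription 24 h post-dosing. Signal comes from 6-FAM-labelled, HpaI-digested RT-PCR fragments, with gain or loss scored against DMSO.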

[16] = biological target: Heat shock factor protein 1 (Homo sapiens) (UniProt Q00613); assay: ATG_HSE_CIS: Attagene CIS-FACTORIAL HepG2 Assay for human Heat Shock Transcription Factor 1 (HSE) (AID 2282953); details: HepG2 HSE cis-reporter, Attagene RNA transcription; actives raise or lower the signal
Method in brief: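 Cells were transfected with cis-element-driven reporter constructs, dosed for 24 h, then total RNA was reverse-transcribed and reporter cDNA amplified, FAM-labelled and digested with HpaI. Fragments were resolved by capillary electrophoresis; gain or loss was fitted against DMSO.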

[17] = ATG_MRE_CIS: Attagene CIS-FACTORIAL HepG2 Assay for human Metal Responsive Element (MRE) (AID 2282954); details: HepG2 MRE cis-reporter transcription, Attagene multiplex; actives raise or lower the signal
Method in brief: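 Cells were transfected with cis-promoter reporter transcription units, then dosed for 24 h. RNA was reverse-transcribed, amplified, fluorescently labelled and resolved by capillary electrophoresis, and activity was fitted in both directions relative to DMSO.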

[18] = ATG_M_06_CIS: Attagene CIS-FACTORIAL HepG2 Assay for M06 Transcription Factor (Internal Marker) (AID 2282950); details: HepG2 Attagene CIS-FACTORIAL M06 internal marker reporter; actives raise or lower the signal
Method in brief: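 Steps: transfect HepG2 with multiplexed cis-element reporter constructs; dose chemical 24 h; extract RNA with DNase treatment; reverse-transcribe, PCR-amplify, 6-FAM label, HpaI digest; separate fragments by capillary electrophoresis. Activity fitted both directions versus DMSO.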

[19] = biological target: Hepatocyte nuclear factor 3-beta (Homo sapiens) (UniProt Q9Y261); assay: ATG_FoxA2_CIS: Attagene CIS-FACTORIAL HepG2 Assay for human Forkhead box A2 (FOXA2) (AID 2282942); details: HepG2 cis-reporter transcription factor activity, 24 h; actives raise or lower the signal
Method in brief: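 Reporter transcript induction is measured by fluorescence after capillary electrophoresis of RT-PCR products from HepG2 cells exposed 24 h. Cis-regulated reporter units report endogenous factor activity; curves fitted both directions against DMSO.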

Measured: AC50

Transcription factor E2F1 (Homo sapiens), sequence (Q01094 whole entry, looked up): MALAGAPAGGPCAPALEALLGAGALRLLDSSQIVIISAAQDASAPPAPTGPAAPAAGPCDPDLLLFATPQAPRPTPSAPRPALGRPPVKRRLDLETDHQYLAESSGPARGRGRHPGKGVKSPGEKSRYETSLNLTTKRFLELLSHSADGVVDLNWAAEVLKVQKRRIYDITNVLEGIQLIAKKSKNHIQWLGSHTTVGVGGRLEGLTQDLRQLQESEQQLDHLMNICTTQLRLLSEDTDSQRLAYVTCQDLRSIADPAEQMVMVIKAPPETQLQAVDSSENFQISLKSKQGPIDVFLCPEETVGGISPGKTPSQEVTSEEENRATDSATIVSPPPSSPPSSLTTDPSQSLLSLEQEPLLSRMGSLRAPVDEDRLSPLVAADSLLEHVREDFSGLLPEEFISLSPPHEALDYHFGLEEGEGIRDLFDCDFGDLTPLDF
Hypoxia-inducible factor 1-alpha (Homo sapiens), sequence (Q16665 whole entry, looked up): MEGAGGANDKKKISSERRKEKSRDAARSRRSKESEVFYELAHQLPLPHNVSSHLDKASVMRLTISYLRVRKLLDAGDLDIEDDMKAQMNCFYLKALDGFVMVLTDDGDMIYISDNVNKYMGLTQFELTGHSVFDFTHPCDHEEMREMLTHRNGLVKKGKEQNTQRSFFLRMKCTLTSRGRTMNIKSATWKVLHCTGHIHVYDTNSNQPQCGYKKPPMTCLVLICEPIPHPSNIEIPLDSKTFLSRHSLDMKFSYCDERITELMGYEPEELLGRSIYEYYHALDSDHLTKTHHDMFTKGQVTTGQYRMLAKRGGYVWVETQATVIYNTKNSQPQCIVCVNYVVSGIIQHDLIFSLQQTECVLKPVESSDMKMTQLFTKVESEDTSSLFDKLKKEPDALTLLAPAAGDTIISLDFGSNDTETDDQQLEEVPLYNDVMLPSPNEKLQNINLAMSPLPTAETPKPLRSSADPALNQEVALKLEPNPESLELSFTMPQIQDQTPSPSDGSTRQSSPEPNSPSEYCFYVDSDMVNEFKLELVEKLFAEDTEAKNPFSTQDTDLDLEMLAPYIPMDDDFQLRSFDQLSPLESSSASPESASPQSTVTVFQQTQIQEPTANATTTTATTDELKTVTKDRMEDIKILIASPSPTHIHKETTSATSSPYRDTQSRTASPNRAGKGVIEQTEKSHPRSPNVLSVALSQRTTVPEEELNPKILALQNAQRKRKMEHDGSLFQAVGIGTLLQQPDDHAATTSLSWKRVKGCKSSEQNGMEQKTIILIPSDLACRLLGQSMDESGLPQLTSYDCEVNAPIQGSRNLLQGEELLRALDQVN
Hepatocyte nuclear factor 6 (Homo sapiens), sequence (Q9UBC0 whole entry, looked up, the tested form may be a part): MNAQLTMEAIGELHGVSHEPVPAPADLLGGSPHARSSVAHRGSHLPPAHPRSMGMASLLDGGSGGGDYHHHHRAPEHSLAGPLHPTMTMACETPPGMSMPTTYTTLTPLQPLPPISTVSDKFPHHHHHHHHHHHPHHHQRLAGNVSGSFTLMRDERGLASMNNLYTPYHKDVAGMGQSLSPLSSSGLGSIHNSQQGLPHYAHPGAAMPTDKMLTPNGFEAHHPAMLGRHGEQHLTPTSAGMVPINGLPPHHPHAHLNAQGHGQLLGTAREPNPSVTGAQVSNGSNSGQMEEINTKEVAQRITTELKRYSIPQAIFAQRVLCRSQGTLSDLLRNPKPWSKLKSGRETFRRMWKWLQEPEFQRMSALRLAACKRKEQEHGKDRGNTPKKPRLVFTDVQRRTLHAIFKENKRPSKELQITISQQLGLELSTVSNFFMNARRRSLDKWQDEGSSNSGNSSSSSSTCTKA
Bile acid receptor (Homo sapiens), sequence (Q96RI1 whole entry, looked up): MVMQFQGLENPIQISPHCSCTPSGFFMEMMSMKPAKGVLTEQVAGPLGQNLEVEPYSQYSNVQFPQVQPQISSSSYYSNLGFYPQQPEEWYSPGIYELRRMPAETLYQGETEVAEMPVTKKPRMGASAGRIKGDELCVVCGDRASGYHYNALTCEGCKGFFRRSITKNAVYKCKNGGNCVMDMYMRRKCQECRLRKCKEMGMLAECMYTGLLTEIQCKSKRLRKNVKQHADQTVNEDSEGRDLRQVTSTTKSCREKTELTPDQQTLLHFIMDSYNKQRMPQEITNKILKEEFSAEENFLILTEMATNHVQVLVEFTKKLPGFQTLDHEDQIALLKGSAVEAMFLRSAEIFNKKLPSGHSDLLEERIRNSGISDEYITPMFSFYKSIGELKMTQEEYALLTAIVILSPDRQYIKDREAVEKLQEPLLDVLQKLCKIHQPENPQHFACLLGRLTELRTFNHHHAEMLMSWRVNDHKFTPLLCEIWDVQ
Heat shock factor protein 1 (Homo sapiens), sequence (Q00613 whole entry, looked up, the tested form may be a part): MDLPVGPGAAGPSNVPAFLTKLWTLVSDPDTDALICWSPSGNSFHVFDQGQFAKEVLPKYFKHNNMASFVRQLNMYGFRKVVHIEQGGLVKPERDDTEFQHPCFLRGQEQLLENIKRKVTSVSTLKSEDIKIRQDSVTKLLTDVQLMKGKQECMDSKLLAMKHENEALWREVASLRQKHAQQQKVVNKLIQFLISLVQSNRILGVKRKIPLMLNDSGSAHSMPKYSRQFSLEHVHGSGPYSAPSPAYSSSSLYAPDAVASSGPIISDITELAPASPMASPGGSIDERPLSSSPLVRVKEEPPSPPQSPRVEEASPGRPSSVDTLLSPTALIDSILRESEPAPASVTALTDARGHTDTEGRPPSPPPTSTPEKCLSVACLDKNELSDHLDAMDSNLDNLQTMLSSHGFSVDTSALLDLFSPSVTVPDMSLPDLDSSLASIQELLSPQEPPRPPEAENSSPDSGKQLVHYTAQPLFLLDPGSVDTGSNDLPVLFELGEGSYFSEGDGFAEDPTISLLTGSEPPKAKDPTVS
Hepatocyte nuclear factor 3-beta (Homo sapiens), sequence (Q9Y261 whole entry, looked up): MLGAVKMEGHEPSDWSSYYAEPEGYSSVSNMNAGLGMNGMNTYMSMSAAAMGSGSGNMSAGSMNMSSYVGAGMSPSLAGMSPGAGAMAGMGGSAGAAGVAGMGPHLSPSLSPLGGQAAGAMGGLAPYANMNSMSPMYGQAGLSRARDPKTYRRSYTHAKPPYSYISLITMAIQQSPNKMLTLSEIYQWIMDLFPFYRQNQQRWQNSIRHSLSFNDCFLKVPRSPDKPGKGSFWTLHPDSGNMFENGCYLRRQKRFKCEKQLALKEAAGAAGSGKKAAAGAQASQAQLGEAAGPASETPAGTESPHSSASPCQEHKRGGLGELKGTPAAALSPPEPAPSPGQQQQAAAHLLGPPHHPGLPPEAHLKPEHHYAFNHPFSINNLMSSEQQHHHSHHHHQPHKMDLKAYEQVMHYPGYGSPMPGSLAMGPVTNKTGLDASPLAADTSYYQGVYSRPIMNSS

CCN(CC)c1ccc(N=Nc2ccccc2)cc1
active: [2] 20.9 µM | [4] 12.3 µM | [16] 144 µM | [17] 7.22 µM
not listed: [18] | [19]
inactive: all other assays above

O=C1c2ccccc2C(=O)c2c(Cl)cccc21
not listed: [19]
inactive: all other assays above

NS(=O)(=O)C(F)(F)C(F)(F)C(F)(F)C(F)(F)C(F)(F)C(F)(F)F
active: [6] 41.4 µM | [17] 59 µM
not listed: [15]
inactive: all other assays above

CC(C)(C)c1cc(Cc2cc(C(C)(C)C)c(O)c(C(C)(C)C)c2)cc(C(C)(C)C)c1O
not listed: [14]
inactive: all other assays above
